# Experimental data reported in PubChem BioAssay.
# Entries with a potency or affinity are not part of this list. Calls of active or inactive are those of the source.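 Rule for the calls, unless noted: active = a dose-response fit showing signal loss, with half-maximal concentration no higher than twice the top tested dose; inconclusive = flat fit between 30% and 70% signal loss, or poor fit; inactive = the rest.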
# Assay: inducers of Cryptococcus neoformans cell lysis, dose response, AK release luminescence, cherry-picks (AID 687000;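 active = fitted dose curve reaches 40% lysis signal rise at or below the highest valid concentration tested for that sample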;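 note: luminescent detection of adenylate kinase leaking from lysed yeast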)
# Settings: C. neoformans lysis, adenylate kinase release luminescence, 4 h, 100% = twice the neutral-control signal; series mostly up to 15 µM
row,Compound,outcome
1,c1ccc(-n2ncc3c(NCc4ccc5c(c4)OCO5)ncnc32)cc1,inactive
2,C[C@@H]1CCCCO[C@@H](CN(C)C(=O)NC2CCCCC2)[C@H](C)CN([C@@H](C)CO)C(=O)c2cc(NS(=O)(=O)c3cn(C)cn3)ccc2O1,inactive
3,O=C(CCN1CCCCC1)NCC[C@@H]1CC[C@H](NC(=O)c2ccc(F)cc2)[C@@H](CO)O1,inactive
4,O=C(c1c(Cl)cccc1Cl)N1CCN(c2ccccn2)CC1,inactive
5,COCC#Cc1ccc2c(c1)O[C@H](CN(C)S(=O)(=O)c1ccc(OC)cc1)[C@H](C)CN([C@H](C)CO)S2(=O)=O,inactive
6,C[C@H](NC(=O)C[C@@H]1C=C[C@H](NC(=O)CN2CCOCC2)[C@H](CO)O1)c1ccccc1,inactive
7,N#Cc1ccc(C23CC4(C2)[C@H](CN(Cc2ccc(C(F)(F)F)cc2)[C@@H]4c2ccccc2)C3c2ccccc2)cc1 (some centres not stated),inactive
8,CC(C)c1ccc(OCC(=O)NC(C)c2ccccc2)cc1 (configuration not stated),inactive
9,Cc1c(C(=O)NC(=S)Nc2ccc(N3CCOCC3)cc2)cccc1[N+](=O)[O-],inactive
10,COc1ccccc1NC(=O)c1cn(C)c(=O)c2cc(OC)c(OC)cc12,inactive
11,Cc1c(Cl)cccc1NC(=O)C1NC(=O)CC1c1ccccc1 (configuration not stated),inactive
12,CNC[C@H]1Oc2cc(Br)ccc2S(=O)(=O)N([C@H](C)CO)C[C@H]1C,inactive
13,Cc1noc(C)c1NC(=O)N(C)C[C@@H]1Oc2ccc(NC(=O)NC(C)C)cc2CC(=O)N([C@@H](C)CO)C[C@@H]1C,inactive
14,CN1c2ccc(-c3ccc(F)cc3)cc2[C@@H]2[C@@H](CCN2C(=O)C2CCOCC2)[C@@H]1CO,inactive
15,Cc1cc(OCC(=O)NC(C)c2ccccc2)ccc1[N+](=O)[O-] (configuration not stated),inactive
16,COc1ccc(NC(=O)CSc2ncnc3c2cnn3Cc2ccccc2)cc1,inactive
17,CCCC[C@@H]1CNC(=S)N1CCc1cccc(F)c1,inactive
18,CC(C)COc1ccc(CNC(=S)NCc2ccccc2)cc1,inactive
19,CCc1ccc(NC(=O)[C@H](C)NC(=O)C2CCN(C(=O)[C@@H](N)CC(C)C)CC2)cc1,inactive
20,CCC(=O)Nc1ccc2c(c1)C(=O)N(C)C[C@H](OC)[C@@H](C)CN[C@H](C)CO2,inactive
21,CCCC(=O)N1CCC1(C)C(=O)Nc1cc(C)ccc1C (configuration not stated),inactive
22,COC(=O)C1=C(C)N(Cc2ccccc2)C(=O)N[C@H]1c1cccc(F)c1,inactive
23,O=C1CCC(C(=O)Nc2ccc([N+](=O)[O-])cc2)N1 (configuration not stated),inactive

# Assay: HepG2 cell cytotoxicity, dose response, cytotoxicity control, cherry-picks, set 2 (AID 687002)
# Settings: HepG2 viability, ATP luminescence (CellTiter-Glo), 48 h; series mostly up to 26 µM
row,Compound,outcome
1,CN(C)CCCn1c(=O)n(C2CCCCC2)c(=O)c2c3c(sc21)CCCCC3,inactive
2,Cc1ccc(/C=C2\SC(=S)N(NS(=O)(=O)c3ccc(C)cc3)C2=O)cc1,inactive
3,Cc1ccc(C(=O)NC(=S)Nc2cccc(NC(=O)c3ccccc3)c2)cc1[N+](=O)[O-],inactive
4,CC(=O)N[C@H]1CC[C@@H](CCNC(=O)C2CCC2)O[C@H]1CO,inactive
5,COc1ccc(CN(C)C[C@@H]2Oc3ccc(NS(C)(=O)=O)cc3CC(=O)N([C@H](C)CO)C[C@H]2C)cc1,inactive
6,Cc1ccc(NC(=S)NCc2ccc(Cl)cc2)c(OC(F)F)c1,inactive
7,O=C(COc1ccc2c(c1)CCC2)NCc1ccccc1,inactive
8,O=C(CN1CCOCC1)N[C@@H]1CC[C@@H](CCNC(=O)C2CCC2)O[C@@H]1CO,inactive
9,O=C(Oc1ccc2c3c(c(=O)oc2c1)CCCC3)c1ccco1,inactive
10,O=C(NC(=S)NCC1COc2ccccc2O1)c1ccccc1 (configuration not stated),inactive
11,COc1ccc(C2CC(c3cccs3)=NN2C(=O)c2ccco2)cc1OC (configuration not stated),inactive
12,O=C(NC(=S)Nc1ccc(N2CCOCC2)cc1)c1cccc([N+](=O)[O-])c1,inactive
13,C[C@@H]1CN([C@H](C)CO)C(=O)c2cc(NS(=O)(=O)c3cn(C)cn3)ccc2O[C@@H](C)CCCCO[C@H]1CN(C)C,inactive
14,COC(=O)C1=C(C)N(Cc2ccc(F)cc2)C(=S)NC1c1cccc(OC)c1 (configuration not stated),inactive
15,O=C(CN(c1ccc(F)cc1)S(=O)(=O)c1ccccc1)NC1CC2CCC1C2 (configuration not stated),inactive
16,C#CCN(C(=O)c1ccc(OC2CCN(C(=O)CCOC)CC2)cc1)C1CCCCC1,inactive
17,c1ccc(-n2ncc3c(NCc4ccc5c(c4)OCO5)ncnc32)cc1,inactive
18,C[C@@H]1CCCCO[C@@H](CN(C)C(=O)NC2CCCCC2)[C@H](C)CN([C@@H](C)CO)C(=O)c2cc(NS(=O)(=O)c3cn(C)cn3)ccc2O1,inactive
19,O=C(CCN1CCCCC1)NCC[C@@H]1CC[C@H](NC(=O)c2ccc(F)cc2)[C@@H](CO)O1,inactive
20,O=C(c1c(Cl)cccc1Cl)N1CCN(c2ccccn2)CC1,inactive

row,Compound,outcome
1,COCC#Cc1ccc2c(c1)O[C@H](CN(C)S(=O)(=O)c1ccc(OC)cc1)[C@H](C)CN([C@H](C)CO)S2(=O)=O,inactive
2,C[C@H](NC(=O)C[C@@H]1C=C[C@H](NC(=O)CN2CCOCC2)[C@H](CO)O1)c1ccccc1,inactive
3,N#Cc1ccc(C23CC4(C2)[C@H](CN(Cc2ccc(C(F)(F)F)cc2)[C@@H]4c2ccccc2)C3c2ccccc2)cc1 (some centres not stated),inactive
4,CC(C)c1ccc(OCC(=O)NC(C)c2ccccc2)cc1 (configuration not stated),inactive
5,Cc1c(C(=O)NC(=S)Nc2ccc(N3CCOCC3)cc2)cccc1[N+](=O)[O-],inactive
6,COc1ccccc1NC(=O)c1cn(C)c(=O)c2cc(OC)c(OC)cc12,inactive
7,Cc1c(Cl)cccc1NC(=O)C1NC(=O)CC1c1ccccc1 (configuration not stated),inactive
8,CNC[C@H]1Oc2cc(Br)ccc2S(=O)(=O)N([C@H](C)CO)C[C@H]1C,inactive
9,Cc1noc(C)c1NC(=O)N(C)C[C@@H]1Oc2ccc(NC(=O)NC(C)C)cc2CC(=O)N([C@@H](C)CO)C[C@@H]1C,inactive
10,CN1c2ccc(-c3ccc(F)cc3)cc2[C@@H]2[C@@H](CCN2C(=O)C2CCOCC2)[C@@H]1CO,inactive
11,Cc1cc(OCC(=O)NC(C)c2ccccc2)ccc1[N+](=O)[O-] (configuration not stated),inactive
12,COc1ccc(NC(=O)CSc2ncnc3c2cnn3Cc2ccccc2)cc1,inactive
13,CCCC[C@@H]1CNC(=S)N1CCc1cccc(F)c1,inactive
14,CC(C)COc1ccc(CNC(=S)NCc2ccccc2)cc1,inactive
15,CCc1ccc(NC(=O)[C@H](C)NC(=O)C2CCN(C(=O)[C@@H](N)CC(C)C)CC2)cc1,inactive
16,CCC(=O)Nc1ccc2c(c1)C(=O)N(C)C[C@H](OC)[C@@H](C)CN[C@H](C)CO2,inactive
17,CCCC(=O)N1CCC1(C)C(=O)Nc1cc(C)ccc1C (configuration not stated),inactive
18,COC(=O)C1=C(C)N(Cc2ccccc2)C(=O)N[C@H]1c1cccc(F)c1,inactive
19,O=C1CCC(C(=O)Nc2ccc([N+](=O)[O-])cc2)N1 (configuration not stated),inactive
